Screen size: about 650,000 compounds; about 5,900 (0.91%) were called active. The sample holds actives, similar compounds and a random draw of the others, so the mix is not that of the screen. A number with no mark means an inactive call. Rule as the data show it: active = inhibition above about 50%; inactive = the rest.
biological target: Microphthalmia-associated transcription factor (Homo sapiens) (UniProt O75030); experiment: MITF inhibitors, primary screen, biochemical, AlphaScreen, human (AID 1259374); conditions: AlphaScreen MITF homodimerization, bead proximity signal; at 2.6 µM; stronger effect = higher value;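 also: 0% = vehicle wells with protein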
Sequence (O75030 whole entry, looked up): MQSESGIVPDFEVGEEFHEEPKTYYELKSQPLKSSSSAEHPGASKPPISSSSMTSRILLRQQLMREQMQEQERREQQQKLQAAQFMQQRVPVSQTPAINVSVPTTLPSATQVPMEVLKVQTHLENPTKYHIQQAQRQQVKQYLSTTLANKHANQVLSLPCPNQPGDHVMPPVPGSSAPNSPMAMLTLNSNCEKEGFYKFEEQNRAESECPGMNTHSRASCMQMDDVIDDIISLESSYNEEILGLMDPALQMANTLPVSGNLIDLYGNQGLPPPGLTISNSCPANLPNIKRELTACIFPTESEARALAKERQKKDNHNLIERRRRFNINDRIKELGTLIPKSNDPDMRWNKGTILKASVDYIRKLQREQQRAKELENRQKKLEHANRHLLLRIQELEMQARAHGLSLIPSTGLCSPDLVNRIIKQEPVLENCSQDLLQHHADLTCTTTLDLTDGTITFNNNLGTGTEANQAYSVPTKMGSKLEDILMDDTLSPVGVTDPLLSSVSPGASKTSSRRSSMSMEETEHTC

Question: How did the inhibition turn out when `CCN(CC)S(=O)(=O)c1ccc(C(=O)NCCO)cc1` was run?
Answer: -0.2%

Question: For `COc1ccc2nc(N3CCN(CCNC(=O)c4ccco4)CC3)sc2c1`, which inhibition is on record?
Answer: -9.88%

Question: How did the inhibition turn out when `N#CC1=C(N)Oc2n[nH]c(-c3ccccc3)c2C1c1cc(Cl)cc(Cl)c1OC(=O)N1CCOCC1` (stereo unspecified) was run?
Answer: 1.7%

Question: Which inhibition does the source give for `CC1SC2(CCCCC2)N(c2ccc(F)cc2)C1=O` (stereo unspecified) here?
Answer: -0.68%

Question: For `CCS(=O)(=O)N1CCC(N2CCN(c3ccccc3)CC2)CC1`, which inhibition is on record?
Answer: 11.4%

Question: Which inhibition does the source give for `O=C1C2C3CC(C(Br)C3Br)C2C(=O)N1C1CCCCC1` (stereo unspecified) here?
Answer: -2.53%

Question: How did the inhibition turn out when `Cc1cc(C)n2c(SCc3nc4sc(C)c(C)c4c(=O)[nH]3)nnc2n1` was run?
Answer: 7.98%

Question: Which inhibition does the source give for `O=C(Nc1nccs1)C(c1ccccc1)c1ccccc1` here?
Answer: -0.78%

Question: Which inhibition does the source give for `Cc1cc(C)c(S(=O)(=O)N(C)CCO)cc1N(C)S(=O)(=O)c1ccc(Cl)cc1` here?
Answer: -12%

Question: How did the inhibition turn out when `CCCS(=O)(=O)N1CCN(c2ccc(C)nn2)CC1` was run?
Answer: 1.44%

Question: How did the inhibition turn out when `COc1ccc(C(=O)N2CCN(Cc3ccccc3C(F)(F)F)CC2)cc1OC` was run?
Answer: 83.3% (active)

Question: Which inhibition does the source give for `O=Cc1ccc(OCc2ccc([N+](=O)[O-])cc2)c(I)c1` here?
Answer: 9.55%

Question: `Cc1ccnc(NC(c2ccccc2Cl)c2ccc3cccnc3c2O)c1` (stereo unspecified) was tested. Which inhibition did it give?
Answer: 22.3%

Question: With `Cc1cccc(CSc2n[nH]c(=O)[nH]c2=O)c1` as the compound, how does the inhibition read?
Answer: 58.5% (active)

Question: For `c1ccc(-c2nnc3sc(-c4ccc5c(c4)OCCO5)nn23)cc1`, which inhibition is on record?
Answer: -0.82%

Question: `COc1ccc(OC(=O)c2cccc(C(=O)OC(C)C)n2)cc1` was tested. Which inhibition did it give?
Answer: 7.42%

Question: `CCN(CCCNC(=O)CCCn1c(=S)[nH]c2cc3c(cc2c1=O)OCO3)c1cccc(C)c1` was tested. Which inhibition did it give?
Answer: 2.49%

Question: How did the inhibition turn out when `Cc1ccc(NC(=O)c2ccc(NC(N)=O)cc2)cc1` was run?
Answer: -11%

Question: Which inhibition does the source give for `O=C(CN(Cc1cccs1)C(=O)c1nsc(Cl)c1Cl)NC1CCCC1` here?
Answer: 11.8%

Question: For `CCOC(=O)c1cc2cccnc2nc1C`, which inhibition is on record?
Answer: 12.4%

Question: With `COc1cc(OC)c(OC)cc1CN1CCN(C(=O)c2cccs2)CC1` as the compound, how does the inhibition read?
Answer: 35.6%

Question: With `COC(=O)c1ccccc1NC(=O)c1cc2c(=O)oc3ccccc3c2s1` as the compound, how does the inhibition read?
Answer: -9.64%

Question: How did the inhibition turn out when `COC(=O)c1ccc(C2C(C(=O)OCCOc3ccccc3)=C(C)NC3=C2C(=O)CCC3)cc1` (stereo unspecified) was run?
Answer: 0.05%

Question: With `COc1ccc(/C=C/C(=O)OCCN2CCOCC2)cc1` as the compound, how does the inhibition read?
Answer: 12.6%

Question: For `CCCCN(CC)C(=O)c1c[nH]c2ccc(S(=O)(=O)N(C)c3ccc(CC)cc3)cc2c1=O`, which inhibition is on record?
Answer: 1.47%

Question: How did the inhibition turn out when `CC/C(C)=N\NC(=O)CCC(=O)Nc1ccccc1` was run?
Answer: 7.54%

Question: With `CCc1cccc(CC)c1-n1c(CNC(=O)Cc2ccccc2)nnc1SCC(=O)Nc1ccc(OC)cc1` as the compound, how does the inhibition read?
Answer: -9.51%

Question: `COc1cc(C(=O)NC(c2ccccc2Cl)c2cc([N+](=O)[O-])c3cccnc3c2O)cc(OC)c1OC` (stereo unspecified) was tested. Which inhibition did it give?
Answer: 24.9%

Question: `CCOc1ccc(CN2CCN(C(=O)c3cccc(Cl)c3)CC2)cc1` was tested. Which inhibition did it give?
Answer: 58.5% (active)

Question: Which inhibition does the source give for `CC(C)(C)n1nnnc1C(c1ccc2ncccc2c1)N1CCSCC1` (stereo unspecified) here?
Answer: 65.2% (active)

Question: For `Cc1cc(Cl)c(OCCN2CCOCC2)c(Br)c1`, which inhibition is on record?
Answer: 33.1%

Question: `Cc1cnc(C)c(-c2ccc3c(c2)CC(CNC(=O)/C=C/c2cccc(F)c2F)O3)n1` (stereo unspecified) was tested. Which inhibition did it give?
Answer: 10.3%

Question: With `COc1cc(CN2CCCN(C)CC2)c([N+](=O)[O-])cc1OC` as the compound, how does the inhibition read?
Answer: 14.7%

Question: With `COc1cc(C2C3=C(Nc4[nH]c(=O)[nH]c(=O)c42)C(=O)CC(C)(C)C3)ccc1O` (stereo unspecified) as the compound, how does the inhibition read?
Answer: -4.39%

Question: Which inhibition does the source give for `COc1ccc(C(=O)N2CCN(Cc3cccc(OC)c3OC)CC2)cc1OC` here?
Answer: 44.2%

Question: How did the inhibition turn out when `Clc1ccc(CN2CCc3nnc(C4CCCO4)n3CC2)cc1` (stereo unspecified) was run?
Answer: 9.36%

Question: `CN(Cc1cccs1)C(=O)CC1(c2cccc(F)c2)CC(=O)N(C2CCCC2)C1=O` (stereo unspecified) was tested. Which inhibition did it give?
Answer: 7.07%

Question: Which inhibition does the source give for `Cc1ccc(N2CCN(Cc3cccnc3)CC2)cc1` here?
Answer: 9.13%

Question: `Oc1c(CN2CCOCC2)ccc(CN2CCOCC2)c1O` was tested. Which inhibition did it give?
Answer: 52% (active)

Question: With `O=C(CSc1nc(Nc2ccc(F)cc2)c2ccccc2n1)c1ccc(Cl)cc1` as the compound, how does the inhibition read?
Answer: 10.1%

Question: For `CC(=O)Oc1cccc(N2C(=O)c3cccnc3C2=O)c1`, which inhibition is on record?
Answer: 38.1%

Question: For `CCCCCCC1CCC(C(=O)Oc2ccc(C(=O)OCC)cc2)CC1` (stereo unspecified), which inhibition is on record?
Answer: 7.45%

Question: With `C=CCOc1ccc(/C=C2\SC(=S)NC2=O)cc1` as the compound, how does the inhibition read?
Answer: 12.6%

Question: Which inhibition does the source give for `Cc1ccccc1N1C(=O)NC(=O)/C(=C\c2ccoc2)C1=O` here?
Answer: 52.5% (active)

Question: `CCCC(=O)NC(c1ccccc1OC)c1cc([N+](=O)[O-])c2cccnc2c1O` (stereo unspecified) was tested. Which inhibition did it give?
Answer: 56.2% (active)

Question: How did the inhibition turn out when `COc1ccccc1CN1CC(C)OC(C)C1` (stereo unspecified) was run?
Answer: 82.9% (active)

Question: With `Cc1n[nH]c(=O)nc1N/N=C/c1cccs1` as the compound, how does the inhibition read?
Answer: 86.2% (active)

Question: For `COc1cccc(C(=O)NC(c2cccc([N+](=O)[O-])c2)c2cc(Cl)c3cccnc3c2O)c1` (stereo unspecified), which inhibition is on record?
Answer: 4.72%

Question: With `Clc1ccc(Cl)c(N2Cc3cc4c(cc3C2)CN(c2cc(Cl)ccc2Cl)C4)c1` as the compound, how does the inhibition read?
Answer: 4.43%

Question: With `OCCNCCCOc1ccc(I)cc1` as the compound, how does the inhibition read?
Answer: -4.92%

Question: How did the inhibition turn out when `COC(=O)C1(C)NC(c2ccc(C)cc2)C2C(=O)N(c3ccc(F)cc3)C(=O)C21` (stereo unspecified) was run?
Answer: 77.9% (active)

Question: For `O=C1c2ccccc2C(O)N1Cc1ccccc1Cl` (stereo unspecified), which inhibition is on record?
Answer: 79.6% (active)

Question: `CC(=O)N1CCN(CC(=O)Nc2ccc(C)c(F)c2)CC1` was tested. Which inhibition did it give?
Answer: 52.6% (active)

Question: How did the inhibition turn out when `COc1ccc(CN[C@H]2C[C@H]3C(=O)N[C@@H](C(C)C)C(=O)N3C2)cc1` was run?
Answer: 16%

Question: How did the inhibition turn out when `COc1ccc(C(=O)N2CCCCO2)cc1OC1CCN(C(C)=O)CC1` was run?
Answer: 2.51%

Question: How did the inhibition turn out when `c1ccc(-c2ccccc2OCCCCNCCN2CCOCC2)cc1` was run?
Answer: 11.5%

Question: For `CNC(=O)COC(=O)/C=C/c1ccc(C)o1`, which inhibition is on record?
Answer: 18.9%

Question: How did the inhibition turn out when `O=c1c2ccccc2nc(/C=C\c2ccc(F)c(F)c2)n1-c1ccc(Cl)cc1[N+](=O)[O-]` was run?
Answer: 1.53%

Question: `CC(C)n1cnc2c(NCc3ccccc3)nc(Nc3ccncn3)nc21` was tested. Which inhibition did it give?
Answer: 10%

Question: Which inhibition does the source give for `COc1cc(CN2CCOCC2)cc(OC)c1OC` here?
Answer: 5.88%

Question: With `O=C(Nc1sc2c(c1C(=O)Nc1ccccc1)CCCCC2)c1ccncc1` as the compound, how does the inhibition read?
Answer: 17.1%

From PubChem BioAssay AID1259374 (The Scripps Research Institute Molecular Screening Center, 2018)
